# Reference: PubChem BioAssay (NCI)
# Several values for one entry are separate records, joined by “and”; a condition that tells them apart may be missing. Equal values may be shown once. About 79,000 compounds went through this panel and 15% of them were active in at least one assay; those are over-represented in the sample as a whole. A number with no mark means an inactive call. Activity calls are given as the source filed them. Cut-off read from the data, not from the text of the source: active = growth inhibition above about 70%; inactive = the rest. Where a SMILES comes first, the peptide text is derived from it. The star is where a group is joined. Cbz = O=C(OCc1ccccc1)*
# How the values were obtained:
# [1] = NCI Yeast Anticancer Drug Screen. Data for the rad50 strain (AID 155);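 note: 0% = growth of vehicle-only cultures of the same strain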; conditions: S. cerevisiae rad50 strain growth inhibition, stronger effect = higher value; at 50.0 µM unless noted
# Method in brief: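 DNA repair mutant yeast, compound exposure, growth read-out; inhibition is taken relative to vehicle.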
# [2] = NCI Yeast Anticancer Drug Screen. Data for the mec2-1 strain (AID 157); conditions: S. cerevisiae mec2-1 strain, stronger effect = higher value; at 50.0 µM unless noted
# Method in brief: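 Using mec2-1 yeast: add compound, measure growth, express inhibition versus vehicle-treated cultures.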
# [3] = NCI Yeast Anticancer Drug Screen. Data for the sgs1 mgt1 strain (AID 161);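 note: 0% = growth of cultures given vehicle only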; conditions: S. cerevisiae sgs1 mgt1 strain, stronger effect = higher value; at 50.0 µM unless noted
# Method in brief: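 Yeast cells carrying a defined DNA-repair defect were exposed to test compounds. Growth inhibition was measured relative to vehicle-treated controls.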
# [4] = NCI Yeast Anticancer Drug Screen. Data for the cln2 rad14 strain (AID 165);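 note: 0% = growth equal to vehicle treated cultures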; conditions: S. cerevisiae cln2 rad14 strain, stronger effect = higher value; at 50.0 µM unless noted
# Method in brief: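 Yeast strain cln2 rad14, bearing defects in cell cycle control and DNA repair, serves as the test system; values reflect growth inhibition compared with vehicle.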
# [5] = NCI Yeast Anticancer Drug Screen. Data for the bub3 strain (AID 167); conditions: S. cerevisiae bub3 mutant strain, stronger effect = higher value; at 50.0 µM unless noted
# Method in brief: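 In this screen, a yeast mutant lacking normal mitotic checkpoint function is challenged with compound. Relative growth versus vehicle gives the inhibition value.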
# [6] = NCI Yeast Anticancer Drug Screen. Data for the mlh1 rad18 strain (AID 175); conditions: S. cerevisiae mlh1 rad18 strain growth inhibition, stronger effect = higher value; at 50.0 µM unless noted
# Method in brief: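 Steps: expose repair-defective yeast to compound; measure growth; express inhibition against vehicle-treated controls.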
SMILES,growth inhibition [1],growth inhibition [2],growth inhibition [3],growth inhibition [4],growth inhibition [5],growth inhibition [6]
Cc1ccc(S(=O)(=O)Oc2ccc3oc4cccc(NCCN(C)C)c4c(=O)c3c2)cc1,-3.5%,-13.7%,-21.4%,5%,-6.4%,3.1%
COc1ccc2c(c1)[nH]c1c3ccc(OC)cc3oc(=O)c21,-52%,-50%,-35.5%,1.95%,-38.6%,-33.9%
N#Cc1c(-c2ccccc2)[nH]c2ccccc2c1=O,54.7%,55.4%,2.05%,11.3%,-3.65%,-17.5%
O=C(O)CN(CCO)CCN(CC(=O)O)CC(=O)O.[Fe+2],6%,-32%,-18.5%,18.6%,-14.5%,2.25%
CC(=O)ONC(C(=O)C(C)(C)C)C(=O)C(C)(C)C,-1.4%,-4.4%,-3.9%,24.7%,-2.7%,-4.8%
COc1ccc2[nH]c3cc4c(=O)c5cc(OC)ccc5[nH]c4cc3c(=O)c2c1,-31.6%,-15.8%,-6.2%,5.05%,-2.9%,-37.6%
Cc1cc2nc3c4ccccc4scc-3c2cc1C,99% (active),99.3% (active),99.3% (active),99% (active),99.1% (active),98% (active)
O=C(CCCCl)N1CCCCCC1,-5.25%,11.6%,-17.5%,-37%,15.1%,5.7%
CCOC(=O)C(CCc1ccccc1)C(C)=O (centres undefined),-0.75%,-7.95%,-0.25%,40.5%,2.45%,-11.8%
Cc1ccc(C)c(CCCCS(=O)(=O)O)c1,-27.9%,-8.1%,-5.75%,-40.4%,1.2%,-7.6%
CN(C)C(n1cc2c(c1)-c1ccc(Cl)cc1C(c1ccccc1F)=NC2)n1cc2c(c1)-c1ccc(Cl)cc1C(c1ccccc1F)=NC2,11.8%,-8.8%,1%,7.8%,-7.55%,-22.9%
N#CC(C#N)N=O (tested in a mixture with another compound),-4.1%,-15.3%,-15.2%,-19.7%,-6.9%,-6.25%
CNC(=O)c1n[nH]nc1Sc1c([N+](=O)[O-])ncn1C,-39%,-43%,-34.1%,-34.2%,-20.6%,-29.4%
Cc1cc[n+](CCC(N)=O)cc1,-10.8%,-30.8%,-3%,1.85%,-16.9%,-19.9%
CNC(=O)OCc1cc(C)cc(C)c1-c1ccco1,-4.95%,-9.15%,28.4%,4%,10.3%,7.05%
CCCc1[nH]n(-c2ccccc2)c(=O)c1N=Nc1cccc(C(F)(F)F)c1,-10.7%,-1.1%,-7.3%,-12.8%,-5%,-7.95%
CCCC(=O)N(CCC(C)C)c1ccccc1,-12.6%,6.3%,2.45%,9.9%,-9.25%,-7.8%
CCCOCC[N+](C)(C)C,1.65%,-21.9%,8.65%,-34.5%,-8.9%,-8.9%
CC(C)(C)NC(=O)Nc1ccc2ccccc2c1,-7.7%,3.95%,-8.2%,-68.5%,-24.1%,-11.3%
C/C=C/C(=O)Oc1ccc[nH]c1=O,-10.9%,13.1%,4.85%,-2.15%,11.8%,-4.25%

SMILES,growth inhibition [1],growth inhibition [2],growth inhibition [3],growth inhibition [4],growth inhibition [5],growth inhibition [6]
CSCCC(Nc1ccc([N+](=O)[O-])cc1[N+](=O)[O-])C(=O)O (centres undefined),9.55%,7.25%,34.4%,18.1%,17.9%,-18.1%
COc1cc(OC)c(I)cc1Cl,-10.1%,-37.5%,4.55%,13.4%,-29.2%,-12.3%
COc1cccc(N(CN2CC=CC2=O)C(C)=O)c1,-1.65%,6.3%,10.6%,18.6%,-16.8%,-44.3%
N#CSC(C(=O)c1ccccc1)c1ccccc1 (centres undefined),94.2% (active),60.6%,91.2% (active),89% (active),95.2% (active),91.3% (active)
COc1ccc(-n2c(CCC(=O)O)nc3c2C(=O)c2ccccc2C3=O)cc1,31.6%,17.6%,34%,49%,14.7%,14.2%
O=C1C2C(c3ccccc3)NC(c3ccccc3)C1C(c1ccccc1)NC2c1ccccc1 (centres undefined),-13.4%,-8.5%,-35.6%,-18.1%,-65%,0.9%
NCCCc1nonc1C(=O)O,-15.2%,-39.4%,-3.85%,-4.05%,-7.3%,-13.3%
COC(=O)CCC1(C)C2CCC1(C)/C(=N/O)C2 (centres undefined),-10.2%,3.15%,2.35%,0.45%,-21.1%,6.7%
COc1ccccc1NC(=O)c1ccccc1,23.2%,11.3%,4.95%,-9.25%,2.75%,16.1%
Cc1c(N(C)CN(C)c2c(C)n(C)n(-c3ccccc3)c2=O)c(=O)n(-c2ccccc2)n1C,-13.2%,-27.4%,-15.7%,3.25%,-12.9%,-18%
C/C(CC(=O)Nc1ccc(Cc2ccc(Br)cc2)cc1)=N/Nc1ccc([N+](=O)[O-])cc1[N+](=O)[O-],25.1%,12.6%,31.3%,16.5%,4.1%,24.7%
O=C(c1ccc(Cl)cc1)c1ccc(OCCCOc2ccc(C(=O)c3ccc(Cl)cc3)cc2Cl)c(Cl)c1,9.55%,-7.95%,-2.35%,-46.9%,-20.3%,2.15%
C=C1C(=O)O[C@@H]2O[C@@]3(C)CC[C@H]4[C@H](C)CC[C@@H]1[C@@]24O3,26.6%,26.9%,52.1%,22%,12.2%,40.5%
CCOC(=O)CCC(NC(=O)C(Cc1ccccc1)NC(=O)OCc1ccccc1)C(=O)OCC (stereo not drawn) (Cbz-Phe-Glu(OEt)-OEt; configuration not given here),3.9%,-2.9%,-0.2%,-6.25%,-7.85%,-59.4%
CC(C)(O)C[N+](=O)[O-],5.85%,-1.8%,0.85%,-7.7%,0%,3.05%
O=C(c1ccccc1)C(c1ccccc1)C(Cl)c1ccccc1 (centres undefined),21.4%,30.8%,31.4%,3%,-3.2%,19%
CCC(=O)OC(C)COc1ccccc1 (centres undefined),-6.2%,3.25%,-3.9%,-43.5%,-5.8%,-10.4%
Cc1nn(C(=O)Cc2ccccc2)c2c1C(c1ccc(Cl)cc1)SC(N)=N2 (centres undefined),-30.1%,-31.5%,-29.1%,6.45%,-23.6%,-25.1%
CCOC(=O)c1c(C)cc(=O)oc1C,-8.65% and 3.95%,7.55% and -1.6%,-4.65% and -3.25%,-31.3% and -11.1%,2.3% and -1.7%,-11.8% and 8.75%
